In PubChem BioAssay (Tox21):
Results filed as inconclusive are left out. Activity calls are given as the source filed them. Unless noted, the call rests on the fitted dose curve; in most records, active means well fitted curve in the direction sought with a large enough effect in the repeat runs; inconclusive means weak or mixed curves; inactive means no such curve, though single readings can be large; an effect the other way counts as inactive or inconclusive.

How the values were obtained:
[1] = qHTS assay to identify small molecule antagonists of the estrogen related receptor (ERR) signaling pathway from Tox21 library - cell viability counter screen (AID 1224834); further: nearly all actives have a fitted effect of over 30% in size
In short: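 Counter screen run in ERR cells (2,000 cells/well): cells pre-incubated 6 h, then treated with compounds for 17.5 h at 37 C. Fluorescence was read 30 min after CellTiter-Fluor addition.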

[2] = biological target: Luciferin 4-monooxygenase (Photinus pyralis) (UniProt P08659); test: qHTS assay to identify small molecule inhibitors of firefly luciferase (AID 1224835); further: series mostly up to about 120 µM; nearly all actives have a fitted effect of over 25% in size
Sequence of Luciferin 4-monooxygenase (Photinus pyralis) (P08659 whole entry, looked up): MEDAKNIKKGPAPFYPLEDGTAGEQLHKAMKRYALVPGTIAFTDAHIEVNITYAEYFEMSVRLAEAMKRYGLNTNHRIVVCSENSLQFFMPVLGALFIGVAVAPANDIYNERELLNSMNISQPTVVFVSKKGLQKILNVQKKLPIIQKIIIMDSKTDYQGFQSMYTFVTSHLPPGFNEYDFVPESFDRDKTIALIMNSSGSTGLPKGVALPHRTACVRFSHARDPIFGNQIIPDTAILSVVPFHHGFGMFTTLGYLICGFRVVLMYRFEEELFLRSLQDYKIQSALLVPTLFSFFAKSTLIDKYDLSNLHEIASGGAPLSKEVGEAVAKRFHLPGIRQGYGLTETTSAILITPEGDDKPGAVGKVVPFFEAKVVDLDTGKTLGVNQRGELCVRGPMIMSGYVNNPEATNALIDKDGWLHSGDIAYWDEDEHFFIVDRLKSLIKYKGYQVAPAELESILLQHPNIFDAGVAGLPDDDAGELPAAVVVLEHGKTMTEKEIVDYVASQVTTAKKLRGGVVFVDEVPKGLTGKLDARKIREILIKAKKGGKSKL
In short: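 Quantitative HTS format; KM concentrations of both substrates. Purified P. pyralis FLuc activity quantified from luminescence images.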

[3] = qHTS assay to identify small molecule agonists of the constitutive androstane receptor (CAR) signaling pathway - cell viability counter screen (AID 1224836); further: series mostly up to about 92 µM; nearly all actives have a fitted effect of over 45% in size
In short: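 HepG2 cells stably carrying hCAR and a CYP2B6-2.2kb reporter; 15-concentration compounds plus PK11195 (final 0.75 uM), 23 hr at 37 C/5% CO2. Viability read by CellTiter-Fluor fluorescence.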

[4] = qHTS assay to identify small molecule antagonists of the constitutive androstane receptor (CAR) signaling pathway - cell viability counter screen (AID 1224837); further: series mostly up to about 92 µM; nearly all actives have a fitted effect of over 45% in size
In short: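 CITCO at 50 nM final was added alongside compounds (15 concentrations) to double-stable hCAR/CYP2B6-2.2kb HepG2 cells. Following 23 hr at 37 C, cell viability was quantified by CellTiter-Fluor fluorescence intensity.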

[5] = qHTS assay to identify small molecule antagonists of the estrogen related receptor signaling pathway with the pleiotropic PPARgamma coactivator (PGC) from Tox21 10K library - cell viability counter screen (AID 1224840; active means well fitted cell-killing curve with a large enough effect in the repeat runs, not every such curve was filed as active; further: nearly all actives have a fitted effect of over 40% in size)
In short: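 Readout: fluorescence intensity from CellTiter-Fluor after 30 min at 37 C/5% CO2. Preceded by 17.5 h treatment of PGC/ERR cells with DMSO-dissolved compounds, added 6 h post-seeding.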

[6] = biological target: Thyrotropin receptor (Homo sapiens) (UniProt P16473); test: qHTS assay to identify small molecule agonists of the thyroid stimulating hormone receptor (TSHR) signaling pathway (AID 1224843; calls by dose curve; further: nearly all actives have a fitted effect of over 45% in size)
Sequence of Thyrotropin receptor (Homo sapiens) (P16473 whole entry, looked up): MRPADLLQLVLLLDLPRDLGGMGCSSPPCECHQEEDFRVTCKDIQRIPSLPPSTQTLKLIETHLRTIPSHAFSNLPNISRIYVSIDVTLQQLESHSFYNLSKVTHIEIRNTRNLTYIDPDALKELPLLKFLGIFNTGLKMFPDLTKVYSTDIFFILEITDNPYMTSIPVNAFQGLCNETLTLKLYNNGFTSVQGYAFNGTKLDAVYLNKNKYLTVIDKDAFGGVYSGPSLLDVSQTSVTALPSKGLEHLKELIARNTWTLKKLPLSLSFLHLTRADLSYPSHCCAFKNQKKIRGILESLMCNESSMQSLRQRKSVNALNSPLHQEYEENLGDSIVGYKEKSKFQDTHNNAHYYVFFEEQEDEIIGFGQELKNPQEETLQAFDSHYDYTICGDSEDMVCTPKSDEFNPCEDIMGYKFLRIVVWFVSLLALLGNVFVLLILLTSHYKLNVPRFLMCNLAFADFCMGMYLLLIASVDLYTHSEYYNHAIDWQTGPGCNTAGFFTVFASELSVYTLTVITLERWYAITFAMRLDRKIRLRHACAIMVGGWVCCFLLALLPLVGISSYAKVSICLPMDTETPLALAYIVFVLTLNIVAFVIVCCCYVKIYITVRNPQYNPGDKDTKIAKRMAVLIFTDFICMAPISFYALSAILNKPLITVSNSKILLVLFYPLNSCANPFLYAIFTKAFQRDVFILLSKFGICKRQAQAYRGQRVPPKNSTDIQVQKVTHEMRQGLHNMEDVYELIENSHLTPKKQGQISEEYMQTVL
In short: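 Using 15 concentrations per compound in triplicate, cAMP production was monitored in TSHR-HEK293 cells after 30 min compound incubation at RT; HTRF reagents followed, with fluorescence intensity recorded after 1 h.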

[7] = qHTS assay to identify small molecule antagonists of the estrogen related receptor signaling pathway with the pleiotropic PPARgamma coactivator (PGC) from Tox21 10K library (AID 1224841; call rule not given here; further: series mostly up to about 92 µM; actives are mostly falling curves and most rising ones were filed inactive; nearly all actives have a fitted effect of over 50% in size)
In short: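 One-Glo luminescence, measured after half an hour at room temperature, quantified reporter output of PGC/ERR cells. These had been plated at 2,000 per well, incubated 6 h, dosed with compounds in DMSO, then kept 18 h at 37 C.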

[8] = qHTS assay to identify small molecule agonists of the estrogen related receptor signaling pathway with the pleiotropic PPARgamma coactivator (PGC) from Tox21 10K library (AID 1224842); further: nearly all actives have a fitted effect of over 15% in size
In short: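 PGC/ERR reporter cells (NTP line) were seeded 2,000 per well, rested 6 h at 37 C/5% CO2, then pin-dosed with compounds in DMSO for 18 h at 37 C; luciferase read by One-Glo luminescence after 30 min at room temperature.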

Measured: Potency

O=Cc1ccc2c(c1)OCO2
inactive: [1] | [2] | [3] | [4] | [5] | [6]

CC(Cl)C(C)Cl (centres undefined)
inactive: [1] | [2] | [3] | [4] | [5] | [7] | [8]

CCOS(C)(=O)=O
inactive: [1] | [2] | [3] | [4] | [5] | [6]

Cc1c(F)c(F)c(COC(=O)C2C(/C=C(\Cl)C(F)(F)F)C2(C)C)c(F)c1F (centres undefined)
inactive: [1] | [2] | [3] | [4] | [5]

O=C(C(Cl)(Cl)Cl)C(Cl)(Cl)Cl
inactive: [1] | [2] | [3] | [4] | [5]
